Sampled rows, rich in hits. Any-hit rate of the full collection: about 3.6%.
mHTT CaM bind: mHTT-calmodulin interaction abrogation; P42858; AlphaScreen His-mHTT/GST-CaM binding, luminescence; inhibition, % at 15 µM; 190,000 tested, 3.6% active; AID 1671202
Pf apPOL block: Pf-apPOL DNA polymerase inhibition | Recombinant Pf-apPOL, molecular beacon fluorescence, 1.5 h | inhibition, % at 10 µM | 210,000 tested, 0.25% active | AID 1794808
Hits are given with their value; 0 = inactive; - = no result given; ! = not confirmed by another sample. Cut-off read from the data, not from the text of the source: active = inhibition above about 50%; inactive = the rest.

SMILES	mHTT CaM bind	Pf apPOL block
C(=Nc1ccccn1)c1cccc2ccccc12	0	-
Cc1cccc(C2c3cccn3CCN2C(=O)CCC(=O)NC(C)C)c1 (stereo not drawn)	0	0
CCc1noc(-c2cccnc2N2CCCN(C(=O)c3ccc(N(C)C)cc3)CC2)n1	0	0
OC1(c2ccccc2)CCN(Cc2ccccc2)C1 (stereo not drawn)	0	0
CCc1ccc(NC(=O)C2CC(=O)N(c3cccc(NC(C)=O)c3)C2)cc1 (stereo not drawn)	0	0
CCOc1ccc(CN2CCC(C(=O)NCCc3ccccc3)CC2)cc1	0	0
C=C1CCN([C@@H](CC(C)C)C(=O)NCCCc2ccccc2)S(=O)(=O)c2ccccc21	64.6	0
COc1ccc(OC)c(-c2csc(NC(=O)NCc3cccs3)n2)c1	0	0
O=C(/C=C/c1ccccc1)Nc1c(-c2ccccc2)nc2ccccn12	61	0
CCOc1ccccc1/C=C1\N=C(c2c(-c3ccccc3)noc2C)OC1=O	0	0
Cc1cccc(N2CCN(C(=O)c3ccc4c(c3)N(C)C(=O)C3CCCCN43)CC2)c1C (stereo not drawn)	54.5	0
COc1cc(C(O)CO)ccc1O (stereo not drawn)	-	0
N#Cc1ccc(N2C=C(C(=O)N3CCCCC3)S(=O)(=O)c3ccc(F)cc32)cc1	0	0
O=C(CSc1nnc(-c2ccccc2)c(-c2ccccc2)n1)N1CCCCC1	0	0
CCOc1ccc(C(Nc2ccccn2)c2ccc3ccc(C)nc3c2O)cc1C (stereo not drawn)	75	0
COc1ccc(CCNC(=O)Cc2ccc(OC)c(OC)c2)cc1OC	-	0
O=CC1=C(c2ccccc2)Oc2ccccc2O1	51.4	0
CCC(=O)NC1CCc2[nH]c3ccc(C)cc3c2C1 (stereo not drawn)	0	0
O=C1Nc2ccccc2C1=Nc1ccc(C(=O)c2ccccc2)cc1	0	0
c1ccc(-c2n[nH]c(C3CCCN3Cc3ccco3)n2)cc1 (stereo not drawn)	0	0
CCCCc1ccc(/C=C(\C#N)C(N)=S)s1	63.1	-
COc1cccc(C(=O)Nc2c3c(nn2-c2ccccc2C)CSC3)c1OC	0	0
Cc1cc(Cl)ccc1NC(=O)C1CCc2nc(N3CCCC3)ncc2C1 (stereo not drawn)	0	0
Cc1ccc2c(c1)c1c3n2CCN(C(=O)CN2CCN(C(=O)c4ccco4)CC2)C3CCC1 (stereo not drawn)	57	0
Cc1noc(C)c1CC(=O)N1CCCCC1CCN1CCCCC1 (stereo not drawn)	0	0
SMILES	mHTT CaM bind	Pf apPOL block
CCOc1cc(/C=C2\SC(=N)N(c3nccs3)C2=O)ccc1OCCN1CCOCC1	51.0	0
Cc1cccc(C)c1NC(=O)c1cccnc1-c1cccs1	0	0
CCn1c(N2CCC(C(=O)Nc3ccc(F)cc3)CC2)cc(=O)n(C)c1=O	0	0
CSc1cccc2sc(N(CC3CCCO3)C(=O)c3ccc4c(c3)OCCO4)nc12 (stereo not drawn)	0	0
COc1cc(C2Nc3c(C)cccc3C3C=CCC32)cc(Br)c1OC (stereo not drawn)	0	0
O=C(Nc1ccc2nc(-c3ccccn3)c(-c3ccccn3)nc2c1)N1CCOCC1	0	0
O[C@H]1CN(CC2CCCCC2)[C@@H](c2ccc(Cl)cc2)C[C@@H]1n1cc(-c2ccc(F)cc2)nn1	0	0
CC(=O)N1CCC2(CC1)N=C(c1cc(Cl)ccc1O)CC(c1ccc(C)cc1)N2 (stereo not drawn)	0	0
Cc1cc([N+](=O)[O-])c(C)cc1-c1ccc(/C=C/c2cc(C(F)(F)F)[nH]c(=O)n2)o1	95!	0
O=C(Nc1cccc(C(F)(F)F)c1)N1CC2CCCN2c2ccccc21 (stereo not drawn)	80.8	0
Cc1ccc(S(=O)(=O)N2CCc3ccccc32)cc1[N+](=O)[O-]	0	0
O=[N+]([O-])c1ccccc1NCn1nnc2ccccc21	0	0
O=C1c2cccc(N3CCCC3)c2C(=O)c2cccc(Cl)c21	65	0
COc1cccc(CNC(=O)c2cn3c(n2)CN(CC(C)C)CC3)c1	0	0
COc1ccc(-c2nnc(NC(=O)c3ccc(S(=O)(=O)N4CCOCC4)cc3)o2)c(OC)c1	54	0
O=C(NCCn1nc(-c2cccs2)ccc1=O)C1c2ccccc2Oc2ccccc21	0	0
O=C1OCCN1C(=O)[C@H]1[C@H](c2ccc(F)cc2)C(c2cccc(Cl)c2)=NN1c1ccccc1	0	0
COc1ccc(C2C(C(=O)Nc3cc(C)ccc3OC)CCC(=O)N2c2ccc(OC)cc2)cc1 (stereo not drawn)	56.0	0
CCCCc1c(C)c(C#N)c2nc3ccccc3n2c1-n1ccnc1C	0	0
O=C(NCC1CCN(Cc2ccco2)CC1)Nc1cccc(C(F)(F)F)c1	0	0
CC(C)C(=O)NC(c1ccc(Cl)cc1)c1ccc2cccnc2c1O (stereo not drawn)	95	0
O=C(Nc1ccc(N2CCCC2)cc1)c1sc2ccccc2c1Cl	0	0
COc1cccc(C2CC(=O)Nc3cc(C)c(C)cc32)c1OC (stereo not drawn)	100	0
CC(CN1CCC(C(=O)N2CCCC2)CC1)c1ccccc1 (stereo not drawn)	0	0
Nc1ccc2cc(Br)c3ccccc3c2c1	59.2	-
COc1ccc2nc(NC(=O)c3cccc(Cl)c3Cl)sc2c1	0	0
